Bioassay records from PubChem BioAssay.
DRD3 agonist = qHTS of D3 Dopamine Receptor Agonist: qHTS. AID 652048, 2013. 410,000 tested, 0.58% active. max activation, %. D3R DiscoveRx beta-arrestin cells, luminescence, 90 min; in the data active = max activation above about 30%
Target sequence (P35462 whole entry, looked up): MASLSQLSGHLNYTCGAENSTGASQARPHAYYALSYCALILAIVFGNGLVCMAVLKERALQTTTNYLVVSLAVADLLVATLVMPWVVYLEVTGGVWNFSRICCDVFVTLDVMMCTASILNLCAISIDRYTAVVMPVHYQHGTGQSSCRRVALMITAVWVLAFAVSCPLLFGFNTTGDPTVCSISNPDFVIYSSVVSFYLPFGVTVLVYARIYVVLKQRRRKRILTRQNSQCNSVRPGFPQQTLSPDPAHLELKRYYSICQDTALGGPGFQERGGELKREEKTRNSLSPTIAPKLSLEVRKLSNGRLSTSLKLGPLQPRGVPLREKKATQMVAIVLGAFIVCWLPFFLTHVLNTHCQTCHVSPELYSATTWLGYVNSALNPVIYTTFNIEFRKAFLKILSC
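Agonist mode: compounds and dopamine controls were applied to plated cells for 90 min at 37 degrees C after an overnight attachment at 1500 cells/well. Luminescent read-out followed 30 - 60 minutes at room temperature with DiscoveRx detection reagent.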
DRD3 antagonist = qHTS of D3 Dopamine Receptor Antagonist: qHTS | 360,000 tested, 2.5% active | max response, negative = inhibition, % | D(3) dopamine receptor (Homo sapiens), P35462 | D3R cells, DiscoveRx beta-arrestin luminescence, antagonist mode; active compounds read low; in the data active = max response below about -50%; inconclusive = no clear call, values can overlap the other calls
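Cells plated overnight at 1500 cells/well, then exposed to library compounds with dopamine controls for 90 minutes at 37 degrees C. DiscoveRx reagent added for 30–60 minutes at room temperature; luminescence read, quantitative HTS format.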
IL1B secr inh = qHTS for Inhibitors of Inflammasome Signaling: IL-1-beta AlphaLISA Primary Screen | THP-1 LPS/ATP IL-1B secretion, AlphaLISA, 16 h; active compounds read low | activity change, % at 57.5 µM | 360,000 tested, 4.7% active | AID 743279, 2014; in the data active = activity change below about -50%; inconclusive = mostly about -30% to -49%
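THP-1 cells pretreated 1 hr with compounds (up to 57.5 uM final), then stimulated with LPS (250 ng/mL final) plus ATP (1.25 mM final); secreted IL-1B measured by AlphaLISA after 16 hr, decreased signal indicating inhibition.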
TDP1 cell noCPT = qHTS for Inhibitors of human tyrosyl-DNA phosphodiesterase 1 (TDP1): qHTS in cells in absence of CPT; DT40 Tdp1-/- hTDP1 cells, no CPT, ATP luminescence, 48 h; Potency, µM (highest dose often 46.2 µM), actives largely listed as inhibitors; 420,000 tested, 15% active; note: nearly all actives have a fitted effect of over 55% in size
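Chicken DT40 Tdp1-/- cells complemented with human TDP1, screened without camptothecin (DMSO vehicle only), 400 cells/well. Compounds pin-transferred, cells incubated at 37 °C for at least 48 hr. Growth read as ATP-dependent luminescence (CellTiter-Glo, 30 min at RT).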
ClpP mod = qHTS Assay for Activators of ClpP; purified B. subtilis ClpP, FRET peptide cleavage, 20 min; Potency, µM (doses to about 57.5 µM); 340,000 tested, 1.9% active; active = well fitted falling curve with a large enough effect; inconclusive = small, poorly fitted or top-dose-only effect; inactive = no such curve, though single readings can be large or run the other way; note: the source files actives as falling curves though it sought activators and does not explain the sign; nearly all actives have a fitted effect of over 65% in size
Target sequence (P80244 whole entry, looked up): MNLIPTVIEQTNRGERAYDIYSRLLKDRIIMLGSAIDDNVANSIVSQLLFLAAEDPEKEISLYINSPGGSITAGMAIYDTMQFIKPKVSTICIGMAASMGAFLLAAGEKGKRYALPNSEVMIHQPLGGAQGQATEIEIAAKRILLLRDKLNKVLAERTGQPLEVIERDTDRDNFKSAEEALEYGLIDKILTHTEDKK
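Purified B. subtilis ClpP, 10 microg/mL final in Tris/HCl pH8 with KCl, BSA, glycerol and Tween-20, cleaved an Abz/nitrotyrosine-quenched decapeptide. Fluorescence (ex 320, em 430) was read at 0 and 20 min at room temperature. Delta was normalized to 5.8 microM ADEP and DMSO/no-enzyme controls.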
DT40 TDP1 CPT = qHTS for Inhibitors of human tyrosyl-DNA phosphodiesterase 1 (TDP1): qHTS in cells in presence of CPT | AID 686979, 2013 | Potency, µM (doses to about 46.2 µM), most hits filed as inhibitors | chicken DT40 Tdp1-/-;hTDP1 cells + 20 nM CPT, ATP luminescence, 48 h | 420,000 tested, 12% active; note: nearly all actives have a fitted effect of over 55% in size
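Chicken DT40 Tdp1-/- cells stably complemented with human TDP1 were seeded at 400 cells/well in medium containing 20 nM camptothecin, exposed to pin-transferred compounds, and grown at 37 °C for at least 48 hr. Viability was read as ATP luminescence.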
Each line names hits and unclear results; the compound was inactive in the other large screens. Compounds with a hit are over-represented: about 21% of the library has one in this group of screens. Unless noted, calls come from the whole dose curve; as a rule, active = well fitted inhibition curve with a large enough effect; inconclusive = small, poorly fitted or top-dose-only effect; inactive = flat fitted curve, though single readings scatter.

O=C(COC(=O)C1CCN(S(=O)(=O)c2cccc3cccnc23)CC1)c1ccccc1	none
Cc1[nH]nc(Nc2ccccc2)c1[N+](=O)[O-]	none
O=C1CC(c2ccccc2)CC(O)=C1C=NCc1ccco1 (configuration not stated)	DRD3 antagonist -57, TDP1 cell noCPT inconclusive
COc1cccc(NC(=O)c2sc3ncn(CC(=O)N4CCN(c5ccccn5)CC4)c(=O)c3c2C)c1	TDP1 cell noCPT inconclusive, DT40 TDP1 CPT 18µM
COc1cccc(CN(C)C(=O)c2cc(S(=O)(=O)N3CCCC3)ccc2C)c1OC	TDP1 cell noCPT inconclusive, DT40 TDP1 CPT inconclusive
COc1ccc(Br)cc1C1Sc2ccccc2NC2=C1C(=O)c1ccccc12 (configuration not stated)	TDP1 cell noCPT 13µM, DT40 TDP1 CPT inconclusive (no result: DRD3 antagonist, IL1B secr inh)
Cc1ccc(-n2nnnc2CNC(=O)C(C)(C)C)cc1C	none (no result: DRD3 antagonist, IL1B secr inh)
O=C(CSc1nc2c([nH]c3ccccc32)c(=O)n1-c1ccc(F)cc1)N1CCCc2ccccc21	DT40 TDP1 CPT inconclusive (no result: DRD3 antagonist, IL1B secr inh)
Nc1cccc(-c2c[nH]c3ncc(-c4cccnc4)cc23)c1	IL1B secr inh -55, TDP1 cell noCPT 21µM, DT40 TDP1 CPT 8.2µM
COc1ccc(NC(=O)CN2C(=O)NC(c3ccccc3)(c3ccccc3)C2=O)cc1	TDP1 cell noCPT inconclusive, DT40 TDP1 CPT inconclusive (no result: ClpP mod)
Cc1nc(NC(=O)CC(C)C)sc1-c1csc(Nc2ccc(Cl)cc2)n1	TDP1 cell noCPT 15µM, ClpP mod inconclusive, DT40 TDP1 CPT inconclusive
Cn1c(O)c(/C=C2\C=NN=C2c2ccccc2)sc1=S	TDP1 cell noCPT inconclusive
CCCCCCn1c(N2CCN(c3cccc(Cl)c3)CC2)nc2c1c(=O)[nH]c(=O)n2C	IL1B secr inh inconclusive, TDP1 cell noCPT 23µM, DT40 TDP1 CPT inconclusive
CC1=C(C(=O)N2CCCCC2)C(c2ccc(Cl)cc2)n2c(nc3ccccc32)N1 (configuration not stated)	TDP1 cell noCPT inconclusive, DT40 TDP1 CPT inconclusive (no result: DRD3 antagonist, IL1B secr inh)
FC(F)(F)c1cccc(NC(=S)NC2CCCC2)c1	TDP1 cell noCPT inconclusive, DT40 TDP1 CPT inconclusive
O=C1CCC[C@@H]2C[C@@]3(C[C@@H]4CCN1[C@H]24)Nc1cc([N+](=O)[O-])ccc1NC3=NCc1ccccc1	TDP1 cell noCPT inconclusive, DT40 TDP1 CPT inconclusive (no result: DRD3 agonist, DRD3 antagonist, IL1B secr inh)
O=C(N/N=C/c1cc(Br)c(O)c(Br)c1O)c1cccnc1	TDP1 cell noCPT inconclusive, DT40 TDP1 CPT 20.6µM
CCC(C)NC(=O)COc1ccc(OCc2ccccc2)cc1 (configuration not stated)	TDP1 cell noCPT 26µM, DT40 TDP1 CPT inconclusive
O=C1CCCCC1Nc1ccc(Br)cc1 (configuration not stated)	none
Cc1ccc(C(=O)N2CCN(c3ccccn3)CC2)cc1	none
CCCCOc1cccc(C(=O)N(Cc2cccs2)c2ccc(OC)cc2)c1	TDP1 cell noCPT 6.5µM, DT40 TDP1 CPT inconclusive (no result: DRD3 antagonist, IL1B secr inh)
CCC(=O)NC(Cc1ccccc1)c1nc2ccccc2[nH]1 (configuration not stated)	none
CCCCCn1c(CN2CCN(c3cccc(Cl)c3)CC2)nc2c1c(=O)[nH]c(=O)n2C	TDP1 cell noCPT inconclusive, DT40 TDP1 CPT 21µM
COc1ccccc1-c1noc(CSc2nnc(Cc3ccccc3)n2-c2ccc(C)c(C)c2)n1	TDP1 cell noCPT 23µM, DT40 TDP1 CPT 16µM (no result: DRD3 antagonist, IL1B secr inh)
Fc1ccccc1N1CCN(Cc2cc(-c3ccccc3)on2)CC1	DRD3 antagonist -88, IL1B secr inh inconclusive
CCO[C@H]1OC(C(=O)Nc2ccccc2)=C[C@@H](c2ccc(Br)cc2)[C@@H]1CCCO	TDP1 cell noCPT 18µM, DT40 TDP1 CPT 16µM
CC(C)Nc1ncnc2c1ncn2[C@H]1CN(Cc2ccc(Cl)cc2)C[C@@H](CO)O1	TDP1 cell noCPT inconclusive, DT40 TDP1 CPT inconclusive
O=c1c2c([nH]n1-c1ccccc1)CCSC2	DT40 TDP1 CPT inconclusive (no result: ClpP mod)
COC(=O)C1=C(C)Nc2c(c(=O)n(C)c(=O)n2C)C1c1ccc(C)cc1 (configuration not stated)	none
CCOc1ccc(/C=C/C(=O)N(CC)CC(=O)Nc2c(F)cccc2F)cc1OC	IL1B secr inh inconclusive, TDP1 cell noCPT inconclusive
COc1ccc(Nc2nc(N)c([N+](=O)[O-])c(NCc3ccccc3)n2)cc1	TDP1 cell noCPT 16.4µM, DT40 TDP1 CPT inconclusive
CCC1(c2ccccc2)NC(=O)N(CC(=O)Nc2cc(S(=O)(=O)N3CCCCCC3)ccc2OC)C1=O (configuration not stated)	TDP1 cell noCPT 21µM, DT40 TDP1 CPT 16µM
C[C@@H]1CCCCO[C@H](CN(C)S(=O)(=O)c2cccs2)[C@H](C)CN([C@@H](C)CO)C(=O)c2cc(NC(=O)NC3CCCCC3)ccc2O1	TDP1 cell noCPT 11.6µM, DT40 TDP1 CPT 18.4µM
O=C(CN1CCOCC1)Nc1ccc(S(=O)(=O)N2CCCCCC2)cc1	DRD3 agonist 30.6
O=C(NNc1nc2c(F)cccc2s1)c1ccc(F)cc1	TDP1 cell noCPT inconclusive, DT40 TDP1 CPT inconclusive
Cc1ccc(C(=O)c2c3ccc([N+](=O)[O-])cc3[n+]([O-])n2CCCC(N)=O)cc1	TDP1 cell noCPT inconclusive, DT40 TDP1 CPT 5.8µM
O=C(CSc1ccccc1)N1CCc2ccccc21	none
CCOC(=O)N/N=C1\CCS(=O)(=O)c2ccc(Cl)cc21	TDP1 cell noCPT inconclusive
